Assay outcomes deposited in PubChem BioAssay by National Center for Advancing Translational Sciences (NCATS).
TDP1 cell CPT – growth inhibition of DT40 Tdp1-/-;hTDP1 cells with camptothecin (screen for TDP1 inhibitors); chicken DT40 Tdp1-/-;hTDP1 cells + 20 nM CPT, ATP luminescence, 48 h; Potency, µM (series often up to 46.2 µM), without a hit: at the highest dose activity change, negative = growth inhibition, hits mostly inhibitors; AID 686979; actives 12% (n = 420,000); note: potency is the fitted concentration of half-maximal effect; % is set by controls: 0 for no effect and ±100 for the full control effect; nearly all actives have a fitted effect of over 55% in size
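Chicken DT40 Tdp1-/- cells complemented with human TDP1, 400 cells/well, exposed to compounds plus 20 nM camptothecin for at least 48 h at 37 C; viability read as ATP content by CellTiter-Glo luminescence.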
IL1B secr inh – inhibitors of inflammasome signaling (IL-1 beta secretion) | THP-1 LPS/ATP IL-1B secretion, AlphaLISA, 16 h; stronger effect = lower value | activity change, % at 57.5 µM | actives 4.7% (n = 360,000); in the data active = activity change below about -50%; inconclusive = mostly about -30% to -49%; note: % is set by controls: 0 for no effect and ±100 for the full control effect
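Secreted IL-1B measured by AlphaLISA bead assay after 16 h compound exposure of THP-1 cells; compounds (final up to 57.5 uM) added 1 h before LPS (250 ng/mL) and ATP (1.25 mM) stimulation; lower signal means less secretion.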
ClpP mod – qHTS Assay for Activators of ClpP. ATP-dependent Clp protease proteolytic subunit (Bacillus subtilis (strain 168)), P80244. purified B. subtilis ClpP, FRET peptide cleavage, 20 min. Potency, µM (titrated, usually from 57.5 µM), for inactives: at the top dose activity change, negative = active. actives 1.9% (n = 340,000). AID 651965, 2013; active = well fitted falling curve with a large enough effect; inconclusive = small, poorly fitted or top-dose-only effect; inactive = no such curve, though single readings can be large or run the other way; note: potency is the fitted concentration of half-maximal effect; the source files actives as falling curves though it sought activators and does not explain the sign; nearly all actives have a fitted effect of over 65% in size
Target sequence (P80244 whole entry, looked up): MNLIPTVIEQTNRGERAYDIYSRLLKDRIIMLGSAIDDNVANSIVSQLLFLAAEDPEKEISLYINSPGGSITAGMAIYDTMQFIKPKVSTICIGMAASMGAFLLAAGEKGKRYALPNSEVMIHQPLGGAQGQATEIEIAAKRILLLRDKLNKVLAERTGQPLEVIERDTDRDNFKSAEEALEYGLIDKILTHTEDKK
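ClpP 10 microg/mL final, pH 8 Tris/KCl buffer with BSA, glycerol, Tween-20; compound pinned in; FRET-FV substrate; RT 20 min; Ex320/Em430; ΔFRET vs ADEP 5.8 microM, DMSO, no enzyme.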
DRD3 agonist – activates the human D3 dopamine receptor. P35462. D3R DiscoveRx beta-arrestin cells, luminescence, 90 min. max activation, %. actives 0.58% (n = 410,000). AID 652048; in the data active = max activation above about 30%; note: 0% is about no effect
Target sequence (P35462 whole entry, looked up): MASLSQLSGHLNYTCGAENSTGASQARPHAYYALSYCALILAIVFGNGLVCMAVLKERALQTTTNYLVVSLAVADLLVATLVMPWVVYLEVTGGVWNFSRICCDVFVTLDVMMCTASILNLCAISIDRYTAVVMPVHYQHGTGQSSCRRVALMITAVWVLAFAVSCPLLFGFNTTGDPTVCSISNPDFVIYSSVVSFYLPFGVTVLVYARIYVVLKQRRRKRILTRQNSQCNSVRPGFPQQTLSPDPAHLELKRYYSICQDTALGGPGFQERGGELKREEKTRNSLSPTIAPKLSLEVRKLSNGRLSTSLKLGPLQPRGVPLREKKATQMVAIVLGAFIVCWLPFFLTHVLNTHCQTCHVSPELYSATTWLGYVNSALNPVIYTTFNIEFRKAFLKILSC
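Agonist mode: compounds and dopamine controls were applied to plated cells for 90 min at 37 degrees C after an overnight attachment at 1500 cells/well. Luminescent read-out followed 30 - 60 minutes at room temperature with DiscoveRx detection reagent.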
DT40 TDP1 no CPT – qHTS for Inhibitors of human tyrosyl-DNA phosphodiesterase 1 (TDP1): qHTS in cells in absence of CPT; DT40 Tdp1-/- hTDP1 cells, no CPT, ATP luminescence, 48 h; Potency, µM (series often up to 46.2 µM), without a hit: at the top dose activity change, negative = growth inhibition, most hits filed as inhibitors; actives 15% (n = 420,000); AID 686978, 2013; note: potency is the fitted concentration of half-maximal effect; % is set by controls: 0 for no effect and ±100 for the full control effect; nearly all actives have a fitted effect of over 55% in size
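Cells were dispensed at 400 per well, compounds added by pin tool, plates incubated ≥48 hr at 37 °C, then CellTiter-Glo added for 30 min at room temperature before luminescence reading. Line: DT40 Tdp1-/- complemented with hTDP1; camptothecin omitted.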
D3 antag – D3 dopamine receptor (human) antagonism | P35462 | actives 2.5% (n = 360,000) | max response, negative = inhibition, % | D3R cells, DiscoveRx beta-arrestin luminescence, antagonist mode; stronger effect = lower value; in the data active = max response below about -50%; inconclusive = no clear call, values can overlap the other calls; note: % is set by controls: 0 for no effect and ±100 for the full control effect
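Cells plated overnight at 1500 cells/well, then exposed to library compounds with dopamine controls for 90 minutes at 37 degrees C. DiscoveRx reagent added for 30–60 minutes at room temperature; luminescence read, quantitative HTS format.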
The depositor's hits bear a star; ? = inconclusive; / = no result shown; [ ] = dose if it differs, or a comment. The list is not random: actives were taken first. Their share in the collection is about 21%. Unless noted, calls come from the whole dose curve; as a rule, active = well fitted inhibition curve with a large enough effect; inconclusive = small, poorly fitted or top-dose-only effect; inactive = flat fitted curve, though single readings scatter.

SMILES	TDP1 cell CPT	IL1B secr inh	ClpP mod	DRD3 agonist	DT40 TDP1 no CPT	D3 antag
CC(=O)N1CCN(C(=O)CCCNC(=O)c2ccc(Cl)cc2)CC1	18%	6	2%	3	1%	8
CCOC(=O)c1c(Oc2ccc(C(=O)OC)cc2)nnc(-c2ccccc2)c1-c1ccccc1	16µM*	/	-1%	18	23µM*	/
O=C(NCc1ccccc1)C(c1ccc(F)cc1)N(C(=O)c1csnn1)C1CCCC1 (configuration not stated)	?	-7	/	4	?	6
CCOc1ccc(C(C)=O)cc1COC(=O)c1cc([N+](=O)[O-])ccc1N1CCOCC1	23µM*	14	1%	-1	?	1
O=c1c2cnn(-c3ccccc3)c2nc(-c2cccs2)n1-c1cccc(Cl)c1	15µM*	-2	?	1	9.2µM*	-25
CN1CCCN(S(=O)(=O)c2ccccc2)c2nc3ccccc3nc21	1%	-9	-28%	1	-30%	-11
CCOC(=O)c1c(-c2ccccc2)nnn1-c1nc(OC)nc(N2CCOCC2)n1	23µM*	-17	1%	-9	16µM*	-1
CC1(C(=O)NCc2ccccc2Br)CCN1Cc1ccc(-c2ccccc2)o1 (configuration not stated)	?	-21	-15%	-1	?	-9
CCOC(=O)N1CCC(Nc2c(OCC)c(=O)c2=O)CC1	23%	13	0%	-2	3%	23
Cc1ccc(NC(=S)NCc2ccc3c(c2)OCO3)cc1C	0%	-69*	-3%	1	?	10
CCOC(=O)c1cc(-c2ccccc2)sc1NC(=O)C(C)OC(=O)c1ccncc1 (configuration not stated)	23µM*	-15	-1%	17	18µM*	73
CCOC(=O)/C(=N/Nc1ccc(Br)cc1)N1CC(C)OC(C)C1 (configuration not stated)	9%	-15	/	-5	?	5
Cc1cc(C)c(NC(=O)Cn2c(=O)n(CCC(C)C)c(=O)c3cccnc32)c(C)c1	?	/	-15%	9	?	/
COc1cccc(S(=O)(=O)Nc2ccc3sc(C)nc3c2)c1	?	26	-1%	-7	23µM*	2
O=c1cc(N2CCCC2)c2ccccc2o1	9%	-9	/	1	-2%	6
CN(C)S(=O)(=O)c1cccc(NC(=O)CC23CC4CC(CC(C4)C2)C3)c1	23µM*	3	-1%	2	21µM*	18
O=c1oc(CCCO)cc2ccc(/C=C/c3cccc([N+](=O)[O-])c3)cc12	-28%	11	-1%	14	?	49
O=C(Nc1ccc(S(=O)(=O)Nc2nccs2)cc1)c1cc(-c2ccccc2Cl)nc2ccccc12	-28%	17	0%	2	?	-85*
O=C1CCSc2ccc(Cl)cc2N1Cc1cccc(Cl)c1	?	13	0%	-4	21µM*	-25
CCC(C(=O)NCc1ccc(OC)c(OC)c1)n1nc(C)c2c(C)n(-c3ccc(C)cc3)nc2c1=O (configuration not stated)	16µM*	/	0%	-8	23µM*	/
CCN(CC)CCSc1nnc2c3ccccc3n(Cc3ccccc3)c2n1	23µM*	-15	-5%	-23	16µM*	-93*
O=C(CSc1nnc(-c2ccc3c(c2)OCO3)o1)Oc1ccccc1	0%	/	-4%	15	1%	/
Cc1cccc(NC(=O)c2ccc3nccnc3c2)n1	?	-20	0%	2	-25%	-18
CCOc1ccc(N(C)S(=O)(=O)c2ccc(C)c(C(=O)OCC(=O)c3c[nH]c4ccccc34)c2)cc1	0%	-17	/	2	-5%	-22
CC1=NN(c2ccccc2)C(=O)/C1=C\c1cn(CCC#N)nc1-c1ccc(Cl)cc1	?	-85*	/	-4	?	8
SMILES	TDP1 cell CPT	IL1B secr inh	ClpP mod	DRD3 agonist	DT40 TDP1 no CPT	D3 antag
O=C1C2C3C=CC(C3)C2C(=O)N1c1ccc(Cc2ccncc2)cc1 (configuration not stated)	?	17	-2%	2	13µM*	57
COc1cccc(C2CC(c3ccc(C)cc3)=NN2C(=O)c2ccccc2F)c1OC (configuration not stated)	?	-18	-2%	1	?	13
Cc1cc(C)c(C#N)c(N2CCN(C(=O)C3COc4ccccc4O3)CC2)n1 (configuration not stated)	?	0	4%	-3	?	-4
CC(=O)Nc1cccc(-c2cc(N3CCN(CCO)CC3)n3nccc3n2)c1	-11%	2	-24%	37*	-2%	-15
O=C(CCNC(=O)c1ccc(Cl)cc1)Nc1ccncc1	-20%	17	-2%	3	-16%	6
COc1ccc(NC(=O)C2(C)CCN2Cc2ccc(C(C)C)cc2)cc1OC (configuration not stated)	18µM*	29	1%	1	23µM*	40
CCCCC[C@H](C)N1C[C@H](COCc2ccccc2)Oc2cc(N3CCC[C@H]3COC)ccc2S1(=O)=O	?	0	-10%	2	18µM*	19
Cc1cccc(C)c1OCC(=O)N/N=C/c1cccnc1	?	13	/	2	15µM*	7
Cc1ccc(-c2cc(C(=O)NC3CCCCC3)no2)cc1	3%	-15	/	4	-22%	2
CCCCNC(=O)c1ccc2c(SCC(=O)O)c3c(nc2c1)CCCC3	-6%	2	2%	0	-3%	-1
COc1ccc(C2CC(=O)CCN2S(=O)(=O)c2ccc(C)cc2)cc1 (configuration not stated)	?	13	-1%	3	?	-3
CCNc1nc(CN2CCCCC2)nc2scc(-c3ccccc3)c12	12µM*	-91*	/	-5	16µM*	-11
CCCCCCCCN1[C@@H](CC(=O)OCC)c2cc(F)ccc2S1(=O)=O	?	33	-3%	16	?	8
O=C(CSc1nnc(CCc2nc3ccccc3[nH]2)n1-c1ccccc1)NCc1ccccc1	-22%	-2	0%	9	?	11
Cn1cccc1-c1cc(C(=O)N/N=C/c2cccc(O)c2)[nH]n1	?	-70*	/	-9	?	-5
CCOC(=O)C(=Cc1ccc(Br)cc1)C(=O)OCC	12µM*	-97*	/	-17	2.9µM*	-108*
